Among the data in PubChem BioAssay AID504850 (National Center for Advancing Translational Sciences (NCATS), 2011) are Potency values, retold here.

The campaign covered roughly 2,300 compounds. About 1,200 (52%) were called active. Not shown: some 34% with an inconclusive outcome. Calls come from the whole dose curve; as a rule, active = well fitted inhibition curve with a large enough effect; inconclusive = small, poorly fitted or top-dose-only effect, or effect the other way; inactive = no such curve, though single readings can be large or run the other way. The set was probably picked from earlier hits. The list shows a part of the results.
Potency is the fitted concentration of half-maximal effect.

This assay is described as follows: Confirmation screen for delayed death inhibitors of the malarial parasite plastid, 48 hour incubation. Note: nearly all actives have a fitted effect of over 65% in size. The note with it: P. falciparum-infected erythrocytes, luciferase growth; series mostly up to 28.7 µM. The method in brief: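 Single-generation (48 h, 37 C) exposure of integrated firefly luciferase-reporter P. falciparum in red cells, 0.1% parasitemia at 2% hematocrit, Albumax-supplemented RPMI. Falling luciferase signal marks parasite growth inhibition.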
As to `CCOC(=O)C(C(=O)OCC)C(Nc1cccc(Br)c1)c1ccccc1` (centres undefined), the Potency is 14.1 µM (active).
Consider `C=CCNC(=O)c1onc(CSc2ccc(C)c(C)c2)c1C(=O)O`, for which the Potency entry is “inactive”.
Then `COc1cc2cc(CN(Cc3cccs3)C(=S)Nc3ccc(C)cc3)c(=O)[nH]c2cc1OC`, with 10 µM (active); and `COc1cc(C(=O)/C=C/c2cccnc2)ccc1O`, with 12.6 µM (active); and `O=C(NC1CCCCC1)c1ccc(CS(=O)Cc2ccccc2Cl)o1` (centres undefined), with 12.6 µM (active).
Regarding `CC(c1ccco1)N(C(=O)c1cc(Cl)cc(Cl)c1)c1ccccn1` (centres undefined), the Potency was 11.2 µM (active).
With `COc1ccc(-c2cc(-c3ccccc3)nc(SC(C)C(=O)O)c2C#N)cc1` (centres undefined), the Potency was 14.1 µM (active).
In the case of `O=C(Nc1ccc(F)cc1F)c1ccc2c(c1)[nH]c(=O)n2Cc1ccc(F)cc1`, the Potency is 12.6 µM (active).
Turning to `C=CCNC(=O)CSc1nc2sc3c(c2c(=O)n1CCCOC)CCC3`, the Potency is 12.6 µM (active).
For `COc1ccc2nc3oc(C(=O)NCc4cccs4)cc3cc2c1`, the Potency was 3.55 µM (active).
With `CCS(=O)(=O)N1Cc2ccccc2CC1C(=O)Nc1cccc(OC)c1` (centres undefined), the Potency result is “inactive”.
With `CCOC(=O)c1cc(-c2ccccc2)sc1NC(=O)C(C)OC(=O)c1cccnc1Cl` (centres undefined), the Potency was 11.2 µM (active).
`N=C1S/C(=C\c2ccco2)C(=O)N1c1nccs1`: the Potency is 14.1 µM (active).
Take `CCOCCCNC(=O)/C(C#N)=C/c1ccc(-c2ccc(S(=O)(=O)N3CCOCC3)cc2)o1`: the Potency was 14.1 µM (active).
Consider `CN(C)S(=O)(=O)c1cccc(NC(=O)CSc2cccc3cccnc23)c1`, for which the Potency is 11.2 µM (active).
Regarding `CC1CCCCN1C(=O)COC(=O)c1cccc(NS(=O)(=O)c2ccccc2)c1` (centres undefined), the Potency result is “inactive”.
Take `COc1ccc2c(CC(=O)OCC(=O)Nc3cccc(S(N)(=O)=O)c3)coc2c1`: the Potency result was “inactive”.
Consider `COc1ccccc1-c1cc(C(=O)N/N=C/c2cccs2)c2ccccc2n1`, for which the Potency is 5.62 µM (active).
Turning to `CSCCC(NC(=O)c1ccccc1Cl)C(=O)N1CCN(C(c2ccccc2)c2ccccc2)CC1` (centres undefined), the Potency was 3.98 µM (active).
As for `CCN(CC)c1ccc(/C=C/c2cccc[n+]2C)c(OC)c1`, the Potency was 1.12 µM (active).
For the molecule `COc1cccc(/C=N/NC(=O)c2nc(-c3ccccc3)cc(-c3ccccc3)n2)c1O`, the Potency is 6.31 µM (active).
Take `CC(C)(C)c1cc(C(=O)NNc2cccc(Cl)c2)n(Cc2ccccc2)n1`: the Potency was 12.6 µM (active).
Consider `CCn1cc(C(=O)O)c(=O)c2cc(F)c(N/N=C/c3ccccc3)cc21`, for which the Potency was 12.6 µM (active).
On to `CCOc1cccc2sc(NC(=O)CCS(=O)(=O)c3ccccc3)nc12`, for which the Potency is 11.2 µM (active).
`CCC1S/C(=N/N=C/c2ccco2)N(Cc2ccccc2C)C1=O` (centres undefined): the Potency was 11.2 µM (active).
Then `CCCc1nnc(NC(=O)c2nc(S(=O)(=O)Cc3cccc(C)c3)ncc2Cl)s1`, with “inactive”; and `CCOc1ccccc1Nc1nnc(SC(C)C(=O)Nc2nc(-c3ccccc3)cs2)s1` (centres undefined), with 14.1 µM (active); and `COc1ccccc1CN1CCCC(CN(CCN(C)C)C(=O)c2ccc(C)cc2)C1` (centres undefined), with 15.8 µM (active).
Turning to `Cc1cccc(-n2c(C)cc(/C=N\NC(=O)c3cccs3)c2C)c1`, the Potency was 11.2 µM (active).
With `O=C(Nc1ccc(S(=O)(=O)N2CCOCC2)cc1)c1ccc([N+](=O)[O-])o1`, the Potency is 3.16 µM (active).
With `COc1cccc(C2=CC(=O)C[C@H](c3ccc(F)cc3)C2)c1OC`, the Potency entry is “inactive”.
For `CCN(CC)Cc1cc2[nH]c3c4ccc(Cl)cc4ncc3c2cc1OC`, the Potency is 0.178 µM (active).
As for `O=C(CC1Sc2ccccc2NC1=O)OCc1cc(=O)oc2cc(O)ccc12` (centres undefined), the Potency is 11.2 µM (active).
With `CN1CCN(c2ncnc3c2c(-c2ccccc2)cn3-c2ccc(F)cc2)CC1`, the Potency is 11.2 µM (active).
With `O=C(/C=C/c1ccncc1)c1ccc2c(c1)OCCO2`, the Potency is 12.6 µM (active).
For `COc1ccc(N(CC(=O)NCCSCc2ccc(C)cc2)S(=O)(=O)c2ccccc2)cc1`, the Potency was 12.6 µM (active).
In the case of `CCOC(=O)Cn1nnnc1C(CC)N(Cc1cccs1)Cc1cc2ccc(OC)cc2[nH]c1=O` (centres undefined), the Potency was 10 µM (active).
`CCOC(=O)CCC(=O)Nc1ncnc2c1C(c1ccccc1)c1c(ccc3ccccc13)O2` (centres undefined): the Potency was 8.91 µM (active).
For `Cc1ccc(S(=O)(=O)N2CCN(c3ccc(C(=O)N4CCOCC4)cc3[N+](=O)[O-])CC2)cc1`, the Potency is 7.08 µM (active).
Consider `C=CCN1C(=O)[C@@H]2Cc3c([nH]c4ccccc34)C(c3ccc(O)cc3)N2C1=S` (some centres undefined), for which the Potency is 12.6 µM (active).
On to `Cc1cccc(C(=O)Nc2ccccc2SCC2CSc3nc4ccccc4c(=O)n32)c1` (centres undefined), for which the Potency was 11.2 µM (active).
For the molecule `COc1cccc(-c2ccc3ncnc(NCc4cccs4)c3c2)c1`, the Potency was 11.2 µM (active).
Take `Cc1nc([N+](=O)[O-])c(Sc2nc3ccccc3n2C)n1Cc1ccccc1`: the Potency is 15.8 µM (active).
`N#Cc1cc(S(=O)(=O)c2ccccc2)c(N)[nH]c1=O`: the Potency result is “inactive”.
Take `CC#CC#Cc1cccc(=O)o1`: the Potency is 8.91 µM (active).
For the molecule `COc1ccccc1-n1nnnc1S(=O)(=O)Cc1ccc(Cl)cc1`, the Potency is 12.6 µM (active).
In the case of `CCc1noc(C)c1C(=O)N1CCC(CCC(=O)Nc2cccc(C)c2)CC1`, the Potency is 11.2 µM (active).
On to `C(=N\N(c1ccccc1)c1ccccc1)/c1ccccn1`, for which the Potency entry is “inactive”.
With `COc1cccc(NC(C)C(=O)Nc2cc([N+](=O)[O-])ccc2Cl)c1` (centres undefined), the Potency is 3.16 µM (active).
Regarding `COc1cccc(NC(=O)CSc2nc3n[nH]c(C)c3c(=N)n2-c2cccc(OC)c2)c1`, the Potency was 7.94 µM (active).
As to `CCNc1ccc(Br)cc(C(=O)/C=C/c2c(Cl)cccc2Cl)c1=O`, the Potency was 10 µM (active).
As for `CSc1ccccc1OCc1cc(C(=O)N(C)CCc2c(C)n[nH]c2C)no1`, the Potency is 12.6 µM (active).
As to `CCN1C(=O)[C@@H]2[C@@H](c3ccc(SC4CCCCC4)c(OC)c3)N3CCC[C@@]3(C(=O)OC)[C@@H]2C1=O`, the Potency was 5.01 µM (active).
With `Cc1ccc2nc(CNC(=O)C3CCC(=O)N(Cc4ccccc4F)C3)cn2c1` (centres undefined), the Potency was 12.6 µM (active).
